{"source": "PubChem BioAssay AID463173", "about": "(ICCB-Longwood Screening Facility, Harvard Medical School, 2010)", "note": "Hit rate of the full screen: of about 52,000 compounds, about 4,300 (8.3%) were called active. What follows is part of a selection rich in actives, with near analogues and random picks from the rest. A number with no mark means an inactive call. No stated cut-off is given here; in the data, active means survival mostly below about 52% (no sharp cut-off); inactive means mostly above about 56%.", "data": [{"system": "DeltatarO mutant", "assay": "S. aureus survival, RN4220 and DeltatarO strains – OD600, teichoic acid synthesis inhibitors, primary screen (AID 463173)", "settings": "S. aureus RN4220 wild type/DeltatarO growth, OD600, 18 h, active compounds read low, screened at 18.75 µg/mL (by protocol)", "values": [{"smiles": "CCOC(=O)N1CCc2c(sc3c2c(=O)n(Cc2ccccc2)c(=O)n3CC(=O)Nc2cccc(CC)c2)C1", "survival": "71%"}, {"smiles": "Cc1cc(-c2ccc(C)c(S(=O)(=O)N(Cc3cccs3)C(C)C)c2)on1", "survival": "65%"}, {"smiles": "Cn1c(=O)n(C)c2cc(NS(=O)(=O)c3ccc(Cl)cc3)c(NCc3ccccc3)cc21", "survival": "117%"}, {"smiles": "COc1ccc(NC(=O)C2CCN(C3=NS(=O)(=O)C(c4ccc(C)c(C)c4)=C3C)CC2)c(OC)c1", "survival": "91%"}, {"smiles": "Cc1ccc(NC(=O)CCc2nc3cccnc3n2-c2ccccc2)cc1Cl", "survival": "64%"}, {"smiles": "CCOc1ccc(OCC)c(NC(=O)C(NS(=O)(=O)c2cccs2)c2ccccc2)c1", "note": "(stereo unspecified)", "survival": "66%"}, {"smiles": "CCOc1ccc(C(=O)N2CC(=O)Nc3ccc(C)cc3C2c2ccc(F)cc2)cc1OCC", "note": "(stereo unspecified)", "survival": "67%"}, {"smiles": "O=C(Cn1c(=O)c2cc(Cl)ccc2n2nncc12)Nc1ccccc1", "survival": "75%"}, {"smiles": "Cc1cccc(C)c1OCC(=O)Nc1nonc1-c1ccc(Br)cc1", "survival": "41% (active)"}, {"smiles": "CCS(=O)(=O)N1N=C(c2ccc(C)cc2)CC1c1cc2ccc(OC)cc2nc1Cl", "note": "(stereo unspecified)", "survival": "44% (active)"}, {"smiles": "CCOc1ccc2nc(NC(=O)c3cc(=O)c4ccc(C)cc4o3)sc2c1", "survival": "25% (active)"}, {"smiles": "O=C(CSc1nnc2c(n1)[nH]c1ccccc12)Nc1ccccc1", "survival": "89%"}, {"smiles": "CCOc1ccc(NC(=O)NCCN2CCN(c3ccccc3F)CC2)cc1", "survival": "87%"}, {"smiles": "Cc1sc2ncn(CC(=O)N3CCN(c4ccccc4F)CC3)c(=O)c2c1S(=O)(=O)N1CCC(C)CC1", "survival": "74%"}, {"smiles": "O=C(Nc1nncs1)C1c2ccccc2Oc2ccccc21", "survival": "108%"}, {"smiles": "COc1cccc(N2CCN(C(=O)C(CCSC)NS(=O)(=O)c3ccc4c(c3)oc(=O)n4C)CC2)c1", "note": "(stereo unspecified)", "survival": "106%"}, {"smiles": "Cc1cc(NC(=O)C2CCCN(S(=O)(=O)c3cn(C)cn3)C2)ccc1Br", "note": "(stereo unspecified)", "survival": "102%"}, {"smiles": "COc1ccc(NC(=O)CCCn2c(=O)c3cccn3c3ccccc32)c(OC)c1", "survival": "57% (active)"}, {"smiles": "CCOC(=O)c1ccc(N2C(=O)c3n[nH]c(C)c3C2c2ccc(OCC)cc2)cc1", "note": "(stereo unspecified)", "survival": "52%"}, {"smiles": "Cc1ccc(Cl)cc1NC(=O)Cn1c(=O)c(CNc2ccccc2)cc2cc3c(cc21)OCCO3", "survival": "95%"}, {"smiles": "CCC1CN(C(=O)Nc2cccc3c2CCCC3)c2ccccc2O1", "note": "(stereo unspecified)", "survival": "56%"}, {"smiles": "CCn1c(C(=O)NCc2ccc(OC)cc2)cc2sc(Cl)cc21", "survival": "41% (active)"}, {"smiles": "Cc1ccc(OCCCCn2cnc3ccccc32)cc1", "survival": "11% (active)"}, {"smiles": "Cc1ccc(NC(=O)C(C)n2nnc3sc4c(c3c2=O)CCCC4)cc1Cl", "note": "(stereo unspecified)", "survival": "82%"}, {"smiles": "O=C(c1cccn2c(=O)c3cc(Cl)ccc3nc12)N1CCN(c2ccccc2F)CC1", "survival": "76%"}, {"smiles": "Cc1ccc(N(CC(C)C)S(=O)(=O)c2nnc(NC(=O)c3cccs3)s2)cc1", "survival": "34% (active)"}, {"smiles": "COc1ccc(NC(=O)c2ccco2)cc1NC(=O)C(C)Oc1ccc(Cl)cc1Cl", "note": "(stereo unspecified)", "survival": "28% (active)"}, {"smiles": "CC(=O)Nc1ccccc1N1CCCCC1", "survival": "100%"}, {"smiles": "Cc1ccc(Cl)cc1N1CCN(C(=O)Cn2nc(C)c3sc4ccccc4c3c2=O)CC1", "survival": "57%"}, {"smiles": "Cc1ccc(Cl)cc1N1CCN(C(=O)C(C)n2ncn3cccc3c2=O)CC1", "note": "(stereo unspecified)", "survival": "66%"}, {"smiles": "O=C1c2[nH]nc(-c3ccccc3O)c2C(c2cccc(O)c2)N1Cc1cccnc1", "note": "(stereo unspecified)", "survival": "95%"}, {"smiles": "CCCCN(C)c1nnc(NC(=O)Nc2cccc(C(C)=O)c2)s1", "survival": "93%"}, {"smiles": "CCc1nc2ccccc2n1CCCCOc1cccc(C)c1", "survival": "-2% (active)"}, {"smiles": "O=C(Cn1ncc2c3ccccc3n(Cc3ccc(Cl)cc3)c2c1=O)NCCC1=CCCCC1", "survival": "89%"}, {"smiles": "CCOc1ccc(NC(=O)CSc2nccn2Cc2ccco2)cc1", "survival": "91%"}, {"smiles": "O=C(Nc1ccccc1C(F)(F)F)n1ncc2cc(Cl)ccc21", "survival": "104%"}, {"smiles": "CCOc1ccc2oc(=O)cc(CN3CCN(C(=O)c4ccc(Cl)cc4)CC3)c2c1", "survival": "86%"}, {"smiles": "CCC(Oc1ccccc1)C(=O)Nc1ccc2oc(-c3ccc(OC)cc3)nc2c1", "note": "(stereo unspecified)", "survival": "111%"}, {"smiles": "CCc1ccc(-c2nc(CS(=O)CC(=O)NCCc3ccc(Cl)cc3)c(C)o2)cc1", "note": "(stereo unspecified)", "survival": "91%"}, {"smiles": "Cc1ccc2c(c1)c(=O)c1ccccc1n2CCCC(=O)Nc1ccc(C)c(C)c1", "survival": "43% (active)"}, {"smiles": "O=C(O)COCC(=O)Nc1ccc2c(c1)CCC2", "survival": "103%"}, {"smiles": "Cc1ccc(-c2n[nH]c3c2C(c2ccc(C(C)(C)C)cc2)NC3=O)cc1", "note": "(stereo unspecified)", "survival": "109%"}, {"smiles": "CCc1ccccc1NC(=O)C1CCN(S(=O)(=O)c2cn(C)cn2)CC1", "survival": "93%"}, {"smiles": "Cc1ccccc1Cn1c(=O)n(-c2ccc(Cl)cc2)c(=O)c2c3c(sc21)CCCC3", "survival": "114%"}, {"smiles": "COc1ccc(-c2nc3cc(NC(=O)COc4ccc(C)c(C)c4)ccc3o2)cc1", "survival": "84%"}, {"smiles": "O=C(Nc1ccc2oc(-c3ccc(Br)cc3)nc2c1)c1cc2ccccc2o1", "survival": "55%"}, {"smiles": "Cc1ccc(-c2nnc(SCc3ccccc3C)o2)cc1", "survival": "-5% (active)"}, {"smiles": "Cc1nc2ccccn2c(=O)c1NC(=O)c1ccc(C(F)(F)F)cc1", "survival": "0% (active)"}, {"smiles": "COc1cc(CNCCCSc2nnnn2C)cc(Br)c1OC", "survival": "81%"}, {"smiles": "COc1ccc(CN2COc3ccc4c(-c5ccc(OC)cc5)cc(=O)oc4c3C2)cc1", "survival": "65%"}, {"smiles": "CC(C)C[C@H](N)c1nnc(SCc2ccc(Cl)cc2Cl)o1", "survival": "38% (active)"}, {"smiles": "CCN(c1ccc(C)cc1C)S(=O)(=O)c1nnc(NC(=O)CC(C)C)s1", "survival": "75%"}, {"smiles": "COc1ccc(NC(=O)CSc2nnc(-c3ccncc3)n2-c2ccccc2)cc1", "survival": "77%"}, {"smiles": "O=C1CC(NC2CC2)C(=O)N1c1ccccc1", "note": "(stereo unspecified)", "survival": "93%"}, {"smiles": "COc1ccc(Cn2c(CO)cnc2SCc2ccc(F)cc2)cc1", "survival": "17% (active)"}, {"smiles": "CCC(=O)N1CCc2cc(CNS(=O)(=O)c3ccc(Br)s3)ccc21", "survival": "47% (active)"}, {"smiles": "COc1cc2ccccc2cc1C(=O)Nc1cccc(-c2nc3cc(C)ccc3o2)c1C", "survival": "55%"}, {"smiles": "O=C(NC1CCCCCC1)c1cc2c(Cl)nc3ccccc3c2s1", "survival": "116%"}, {"smiles": "CN(C)CCCN(C(=O)c1ccc2c(c1)OCCO2)c1nc2ccccc2s1", "survival": "94%"}, {"smiles": "COc1ccc(C)cc1NC(=O)CC(=O)Nc1ccc2nc3n(c(=O)c2c1)CCCCC3", "survival": "89%"}, {"smiles": "CCOC(=O)c1cnc(NCc2ccccc2OC)c2ccccc12", "survival": "89%"}, {"smiles": "Cc1c(Cl)cccc1-c1ccc(/C=C(\\C#N)c2nc3ccccc3[nH]2)o1", "survival": "13% (active)"}, {"smiles": "COCCCNc1nc2c(-c3ccccc3)nnn2c2ccccc12", "survival": "78%"}, {"smiles": "COc1cc(NC(=O)N2CCC3(CC2)Nc2cc(F)ccc2-n2cccc23)cc(OC)c1OC", "survival": "105%"}, {"smiles": "Cc1ccc(NC(=O)CSc2ncc(S(=O)(=O)c3ccc(C(C)C)cc3)c(=O)[nH]2)cc1C", "survival": "87%"}, {"smiles": "Cc1cc(Cl)ccc1OCCSc1nnc(-c2cccs2)o1", "survival": "37% (active)"}, {"smiles": "CCOc1ccc(CNC(=O)C2CCN(S(=O)(=O)c3cn(C)cn3)CC2)cc1", "survival": "99%"}, {"smiles": "CC(=O)c1c(C)n(-c2cccc(C)c2)c2ccc(OC(=O)COc3ccccc3)cc12", "survival": "70%"}, {"smiles": "Cc1ccc(NC(=O)Cn2ncn3c(cc4ccccc43)c2=O)cc1F", "survival": "84%"}, {"smiles": "O=C(Nc1nc2n(n1)C(c1ccccc1)C=C(c1ccccc1)N2)c1ccccc1", "note": "(stereo unspecified)", "survival": "109%"}, {"smiles": "COc1ccc(NC(=O)CCCn2c(=O)c3cccn3c3cccnc32)cc1Cl", "survival": "87%"}, {"smiles": "CCN(CC)CCCNC(=O)CCc1c(C)n(CC)c2cc(-c3ccccc3OC)nn2c1=O", "survival": "92%"}, {"smiles": "CCOc1ccc(NC(=O)COc2ccc(S(=O)(=O)NC3CCCCC3)cc2)cc1", "survival": "62%"}, {"smiles": "Cc1ccccc1C(=O)Nc1sc2c(c1C(=O)N1CCC(C)CC1)CCCC2", "survival": "58%"}, {"smiles": "CC(C)(C)c1ccc(S(=O)(=O)c2cnc(SCC(=O)Nc3ccc4c(c3)OCCO4)[nH]c2=O)cc1", "survival": "120%"}, {"smiles": "CCC(=O)OC1CSc2nc3ccccc3n2C1", "note": "(stereo unspecified)", "survival": "76%"}, {"smiles": "COc1cc(OC)c(N(C)C(=O)c2sc3nc4n(c(=O)c3c2C)CCCC4)cc1Cl", "survival": "53%"}, {"smiles": "CCOc1ccc(C(=O)Nc2cc(-c3nc4cc(OC)ccc4o3)ccc2C)cc1[N+](=O)[O-]", "survival": "62%"}, {"smiles": "Cc1ccc(-c2ccc(CCC(=O)O)n2-c2cccc(O)c2)cc1", "survival": "68%"}, {"smiles": "CCOc1ccc(NC(=O)Cn2cc(C(=O)c3ccc(CC)cc3)c(=O)c3cc4c(cc32)OCO4)cc1", "survival": "86%"}, {"smiles": "O=C(c1ccc2c(=O)n(CCc3ccccc3)c(=O)[nH]c2c1)N1CCN(c2ccc(F)cc2)CC1", "survival": "111%"}, {"smiles": "CC(=O)Nc1ccc(-c2cn(CC(=O)NN)cn2)cc1", "survival": "111%"}, {"smiles": "COc1ccc(C2=NC(c3ccncc3)=Nc3ccc(Br)cc3N2)cc1", "survival": "82%"}, {"smiles": "Cc1cc(=O)[nH]c(SCC(=O)OCc2ccccc2)c1C#N", "survival": "102%"}, {"smiles": "Cc1ccc(C(=O)Nc2ccc(C(=O)OCc3cc(=O)n4ccsc4n3)cc2)cc1", "survival": "72%"}, {"smiles": "COc1c(Cl)cc(Cl)cc1CNCCSc1nnnn1C", "survival": "74%"}, {"smiles": "COc1ccc(NC(=O)Cc2coc3cc(C)cc(C)c23)c(OC)c1", "survival": "60%"}, {"smiles": "CC(C)Sc1nc2sc3c(c2c(=O)n1Cc1ccccc1)CCCC3", "survival": "13% (active)"}, {"smiles": "CCOC(=O)CC(NC(=O)Cn1nnc(-c2ccccc2F)n1)c1ccccc1Cl", "note": "(stereo unspecified)", "survival": "77%"}, {"smiles": "COc1ccc(/C=C/c2noc(-c3ccccc3O)n2)cc1OC", "survival": "130%"}, {"smiles": "Cc1ccccc1C(=O)N1CCN(CCc2ccccn2)CC1", "survival": "49%"}]}]}
